The structures appear in SMILES notation. Records with an inconclusive call do not appear. The source made the active and inactive calls. The call rests on the fitted dose curve; in most records, active means well fitted inhibition curve with a large enough effect; inconclusive means small, poorly fitted or top-dose-only effect; inactive means flat fitted curve, though single readings scatter.

Assay in all cases: qHTS profiling for inhibitors of Plasmodium falciparum proliferation (AID 504749); further: nearly all actives have a fitted effect of over 60% in size
What all share (details): P. falciparum in erythrocytes, SYBR Green DNA, 72 h; series mostly up to 28.7 µM

For experiment [1], the system named is ATS189. In outline: (§1)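 Each compound contacts P. falciparum-infected red blood cells for 72 h at 37 C; lysis buffer (Tris, EDTA, saponin, Triton X, SYBR Green I) is added and fluorescence measured next morning; values normalized to controls.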
Experiment [2] deals with ATS95. In outline: as §1
The test system of experiment [3] is C2A. In outline:
as §1

The test system of experiment [4] is CP185. A digest of the protocol: as §1
Experiment [5] has as its system CP191. A digest of the protocol:
as §1

Experiment [6] has as its system CP192. A digest of the protocol:
as §1

The test system of experiment [7] is CP194. A digest of the protocol:
as §1

The subject of experiment [8] is CP201. A digest of the protocol: as §1
For experiment [9], the system named is CP211. In outline:
as §1

Experiment [10] relates to CP215. A digest of the protocol: as §1
The test system of experiment [11] is CP217. In outline:
as §1

For experiment [12], the system named is CP237. A digest of the protocol:
as §1

The subject of experiment [13] is CP238. A digest of the protocol: as §1
The test system of experiment [14] is CP247. A digest of the protocol:
as §1

The test system of experiment [15] is CP250. In outline:
as §1

Experiment [16] has as its system CP252. A digest of the protocol:
as §1

In experiment [17] the test system is CP256. A digest of the protocol:
as §1

Experiment [18] has as its system CP260. In outline:
as §1

The test system of experiment [19] is CP262. In outline: as §1
Experiment [20] relates to CP203. In outline:
as §1
Potency means the concentration at half of the fitted maximal effect.

Take `COc1ccc(CN(CCN(C)C)c2ncccn2)cc1`: the Potency entry in [1], in [2], in experiment [3], in [4], in experiment [5] and in experiment [6] was “inactive” each time. Moreover, the Potency result in [7], in [8], in experiment [9], in experiment [10], in experiment [11] and in experiment [13] was “inactive” in each case. The Potency result in experiment [14], in experiment [15], in experiment [16], in experiment [17], in [18] and in experiment [19] was “inactive” in each case. In addition, the Potency in [12] was 7.08 µM (active).

For `Cc1cc(CC(=O)O)c(C)n1-c1ccc(Cl)cc1`, the Potency result in experiment [1], in experiment [2], in experiment [3], in experiment [4], in [6] and in experiment [7] was “inactive” in each case. Besides, the Potency result in experiment [8], in experiment [20], in [9], in experiment [10], in experiment [13] and in experiment [14] was “inactive” throughout. For the same compound, the Potency entry in [15], in experiment [17], in experiment [18] and in experiment [19] was “inactive” each time.

As for `CC[C@H](c1ccc(O)cc1)[C@@H](CC)c1ccc(O)cc1`, the Potency entry in [1], in experiment [2], in experiment [3], in experiment [4], in experiment [5] and in [6] was “inactive” each time. Further, the Potency result in [7], in experiment [8], in experiment [20], in experiment [10], in experiment [11] and in experiment [12] was “inactive” throughout. Moreover, the Potency entry in experiment [13], in [14], in [15], in experiment [16], in [17] and in experiment [18] was “inactive” each time. The Potency result in experiment [19] was “inactive”.

`CN(C)C(=O)Nc1ccc(Cl)c(Cl)c1`: the Potency entry in [1], in experiment [2], in [4], in experiment [6], in experiment [15] and in [19] was “inactive” throughout. Besides, the Potency in experiment [14] is 4.47 µM (active).

Consider `COc1cc([C@H]2Oc3cc([C@H]4Oc5cc(O)cc(O)c5C(=O)[C@@H]4O)ccc3O[C@@H]2CO)ccc1O`, for which the Potency result in [1], in experiment [2], in experiment [3], in experiment [4], in experiment [5] and in [6] was “inactive” in each case. For the same compound, the Potency entry in experiment [8], in experiment [20], in [9], in [10], in experiment [11] and in [12] was “inactive” each time. In addition, the Potency entry in experiment [13], in experiment [15], in experiment [16], in [17], in [18] and in [19] was “inactive” in each case.

As for `CNCCc1ccccn1`, the Potency result in [1], in experiment [2], in experiment [3], in [4], in experiment [5] and in [6] was “inactive” each time. The Potency entry in experiment [7], in [20], in experiment [9], in [10], in experiment [11] and in [12] was “inactive” in each case. In addition, the Potency entry in [13], in experiment [14], in experiment [15], in [16], in [17] and in experiment [18] was “inactive” throughout. Besides, the Potency entry in [19] was “inactive”.

`CCN(CC)CCOC(=O)C1(c2ccccc2)CCCC1`: the Potency result in experiment [1], in [2], in [3], in experiment [5], in [6] and in experiment [11] was “inactive” each time. In addition, the Potency result in [13], in [15], in experiment [16], in experiment [17] and in [19] was “inactive” in each case. In addition, the Potency was 11.2 µM (active) in experiment [4], 10.7 µM (active) in [20] and 2.82 µM (active) in [12].

For `CN(Cc1ccc(C(C)(C)C)cc1)Cc1cccc2ccccc12`, the Potency entry in experiment [1], in [3], in experiment [4], in [6], in experiment [7] and in experiment [8] was “inactive” in each case. For the same compound, the Potency entry in experiment [20], in experiment [9], in [10], in experiment [11], in [12] and in experiment [13] was “inactive” in each case. Moreover, the Potency entry in experiment [14], in experiment [15], in experiment [16], in experiment [17], in experiment [18] and in experiment [19] was “inactive” each time.

On to `CC(C)=CCOc1ccc(/C=C/C(=O)c2ccc(OCC=C(C)C)cc2OCC(=O)O)cc1`, for which the Potency entry in experiment [1], in experiment [2], in experiment [3], in experiment [4], in [5] and in [6] was “inactive” each time. Besides, the Potency entry in experiment [8], in [20], in [9], in [11], in [12] and in experiment [13] was “inactive” in each case. In addition, the Potency result in experiment [14], in experiment [15], in experiment [16], in experiment [17], in experiment [18] and in experiment [19] was “inactive” throughout.

For the compound `CCCN(CCc1cccs1)[C@H]1CCc2c(O)cccc2C1`, the Potency in experiment [1] is 7.94 µM (active); in experiment [2] it was 7.94 µM (active); in [3], 11.2 µM (active); in [4] it was 11.2 µM (active); in [5], 10 µM (active); in experiment [7] it was 13.5 µM (active). Further, the Potency in [20] was 6.75 µM (active); in experiment [9], 10.7 µM (active); in experiment [10], 15.1 µM (active); in [11], 11.2 µM (active); in [12], 3.16 µM (active); in experiment [13], 10 µM (active). Also, the values for the Potency in experiment [14], in experiment [16] and in [18] were 8.91 µM (active), 11.2 µM (active) and 12.6 µM (active), respectively.

With `Oc1c(Cl)cc(Cl)c(Cl)c1Cc1c(O)c(Cl)cc(Cl)c1Cl`, the Potency in [5] is 8.91 µM (active); in experiment [7], 10.7 µM (active); in [8], 10.7 µM (active); in [20] it was 7.57 µM (active); in experiment [9], 12 µM (active); in experiment [10] it was 7.57 µM (active). Also, the Potency in experiment [11] is 8.91 µM (active); in [12] it was 11.2 µM (active); in experiment [13] it was 10 µM (active); in experiment [14], 8.91 µM (active); in experiment [16] it was 8.91 µM (active). Further, the Potency result in [17] is “inactive”.

For `Clc1cccc(C(c2ccc3nc[nH]c3c2)n2ccnc2)c1` (stereo not given), the Potency was 10 µM (active) in [3] and 12 µM (active) in experiment [9]. In addition, the Potency entry in experiment [4], in experiment [13] and in experiment [19] was “inactive” throughout.

As for `CCCCCCCCCCCCOCCOCCOCCOCCOCCOCCOCCOCCOCCO`, the Potency entry in [6], in [7], in experiment [8], in experiment [20], in [9] and in [10] was “inactive” each time. The Potency entry in [12] and in experiment [19] was “inactive” each time.

Consider `CN1CCc2cccc3c2[C@H]1Cc1ccc(O)c(O)c1-3`, for which the Potency was 8.91 µM (active) in experiment [2], 6.31 µM (active) in experiment [12], 8.91 µM (active) in [15] and 11.2 µM (active) in [18].

`CCOCCn1c(N2CCCN(C)CC2)nc2ccccc21`: the Potency result in experiment [2], in experiment [3], in [4], in [5], in [6] and in experiment [8] was “inactive” throughout. For the same compound, the Potency result in [9], in experiment [10], in experiment [11], in experiment [13], in experiment [14] and in experiment [15] was “inactive” in each case. Further, the Potency entry in experiment [16], in [17], in experiment [18] and in [19] was “inactive” each time. Further, in experiment [12], the Potency is 11.2 µM (active).

As for `CCCCCN=C(N)N/N=C/c1c[nH]c2ccc(OC)cc12`, the Potency in experiment [1] is 5.01 µM (active); in [5], 7.94 µM (active); in [12], 5.01 µM (active); in experiment [18], 5.01 µM (active). For the same compound, the Potency result in experiment [6] and in [19] was “inactive” each time.

In the case of `CO[C@]12C[C@@H](COC(=O)c3cncc(Br)c3)CN(C)[C@@H]1Cc1cn(C)c3cccc2c13`, the Potency result in experiment [4], in experiment [6], in experiment [7], in experiment [8], in experiment [9] and in experiment [11] was “inactive” throughout. In addition, the Potency result in experiment [15], in experiment [16] and in [17] was “inactive” throughout.

On to `CCN(CC)CCOc1ccc2c(c1)C(=O)c1cc(OCCN(CC)CC)ccc1-2`, for which the Potency in experiment [1] was 11.2 µM (active); in experiment [3], 10 µM (active); in [4] it was 12.6 µM (active); in experiment [12], 12.6 µM (active); in experiment [17], 11.2 µM (active). In experiment [19], the Potency result is “inactive”.
